The values that follow come from PubChem BioAssay (NCATS).

Records with an inconclusive call do not appear. Where a call stands in place of a potency, no number is given. A number with no mark means an inactive call. Active and inactive are the calls of the source. The call rests on the fitted dose curve; in most records, active means well fitted curve in the direction sought with a large enough effect; inconclusive means small, poorly fitted or top-dose-only effect, or another doubt; inactive means no such curve, though single readings can be large; an effect the other way counts as inactive or inconclusive.

Assay [1] concerns Zika virus NS2B-NS3 protease (unlinked). The assay is described as follows: Optimization of GU AMC qHTS for Zika virus inhibitors: Unlinked NS2B-NS3 protease assay (AID 1347151). Further: nearly all actives have a fitted effect of over 80% in size. Further: potency means the concentration at half of the fitted maximal effect. On activity change, negative = inhibition: series mostly up to about 52 µM. A digest of the protocol:
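Percent inhibition is derived from the 15-min change in AMC fluorescence, normalized against no-inhibitor and no-enzyme controls, then fitted to a 4-parameter Hill curve. Aprotinin was the intraplate control.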
A general note: In qHTS, concentration-response curves come from the screen itself.

Assay [2] deals with Zika virus NS2B-NS3 protease. Kind of assay: Primary screen GU AMC qHTS for Zika virus inhibitors (AID 1347154). Further: nearly all actives have a fitted effect of over 70% in size. The method in brief: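 Unlinked Zika NS2B hydrophilic domain/NS3 protease domain noncovalent complex (25 nM final) in 10 mM Tris-HCl pH 8.0, 0.01% Tween 20, with AMC peptide substrate. Fluorescence (ex 340, em 450 nm) change over 15 min, room temperature; percent inhibition fitted to 4-parameter Hill equation.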

Assay [3] relates to Zika virus NS2B-NS3 protease (linked construct). The assay is described as follows: Confirmatory screen NINDS AMC qHTS for Zika virus inhibitors (AID 1347152).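 Further: AMC fluorescence gain from cleaved Bz-Nle-KRR-AMC substrate over 15 min; top concentration of the series differs between compounds; nearly all actives have a fitted effect of over 70% in size.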 The method in brief:
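In this dose-response qHTS, AMC release from 10 microM Bz-Nle-KRR-AMC by 1 nM linked protease is measured over 15 minutes (about 20% conversion) at pH 8.0. Percent inhibition is fitted to a 4-parameter Hill curve.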

Assay [4] relates to Zika virus NS2B-NS3 protease (unlinked complex). Kind of assay: Confirmatory screen GU AMC qHTS for Zika virus inhibitors (AID 1347153). Further: nearly all actives have a fitted effect of over 70% in size. The method in brief:
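Unlinked enzyme 25 nM, Tris pH 8.0/0.01% Tween 20; cpd 15 min RT, dark; + AMC substrate 10 µM (Km 18.3 µM); 340/450 nm read at t0 and 15 min; % inhibition → 4-param fit.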

Assay [5] has the same test system. The assay is described as follows: Primary screen GU Rhodamine qHTS for Zika virus inhibitors: Unlinked NS2B-NS3 protease assay (AID 1347159). Further: nearly all actives have a fitted effect of over 60% in size. A digest of the protocol: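 Compounds, tested up to 114 microM, were incubated for 15 minutes with 25 nM unlinked NS2B-NS3 protease at pH 8.0. Cleavage of 1.5 microM Rhodamine110 substrate was then followed by fluorescence for 15 minutes.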

Assay [6] relates to Zika virus NS2B-NS3 protease (linked construct). Kind of assay: Primary screen NINDS Rhodamine qHTS for Zika virus inhibitors (AID 1347160). Further: nearly all actives have a fitted effect of over 55% in size. A digest of the protocol: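 Percent inhibition, normalized to uninhibited and enzyme-free controls, is fitted to a 4-parameter Hill equation. Fluorescence change comes from a 15-min cleavage of 1.5 microM bis-peptide Rhodamine110 substrate by 25 nM linked NS2B-NS3 at room temperature.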

Take `OCCN1CCN(CCCN2c3ccccc3Sc3ccc(Cl)cc32)CC1`: the Potency result in assay [1] and in assay [2] was “inactive” each time.
As to `CC(CN1c2ccccc2Sc2ccccc21)N(C)C` (stereo unspecified), the Potency entry in assay [1] and in assay [2] was “inactive” throughout.
As to `CNCCC(Oc1ccc(C(F)(F)F)cc1)c1ccccc1` (stereo unspecified), the Potency result in assay [1] and in assay [2] was “inactive” each time.
Take `CN(C)CCCN1c2ccccc2CCc2ccccc21`: the Potency entry in assay [1] and in assay [2] was “inactive” in each case.
Regarding `CN(C)CCC=C1c2ccccc2CCc2ccccc21`, the Potency entry in assay [1] and in assay [2] was “inactive” throughout.
Turning to `NC1[C@H]2CN(c3nc4c(cc3F)c(=O)c(C(=O)O)cn4-c3ccc(F)cc3F)C[C@@H]12` (stereo partly specified), the Potency in assay [1] is 23.8 µM (active). Moreover, the Potency entry in assay [3] and in assay [2] was “inactive” throughout. Besides, the outcome in assay [4] was inactive.
Take `C[C@]12C[C@H](O)[C@H]3[C@@H](CCC4=CC(=O)CC[C@@]43C)[C@@H]1CC[C@@H]2C(=O)CO`: the Potency result in assay [1] and in assay [2] was “inactive” in each case.
As to `C[C@]12CC[C@@H]3c4ccc(O)cc4CC[C@H]3[C@@H]1CCC2=O`, the Potency entry in assay [1] and in assay [2] was “inactive” each time.
Take `Nc1ncnc2c1ncn2[C@@H]1O[C@H](CO)[C@@H](O)[C@H]1O`: the Potency result in assay [1] and in assay [2] was “inactive” throughout.
Take `CSc1ccc2c(c1)C(N1CCN(C)CC1)Cc1ccccc1S2` (stereo unspecified): the Potency entry in assay [1] and in assay [2] was “inactive” in each case.
Turning to `COC(=O)C1=C(C)NC(C)=C(C(=O)OC)C1c1ccccc1[N+](=O)[O-]`, the Potency entry in assay [1] and in assay [2] was “inactive” throughout.
Consider `C[C@H](NC(CCc1ccccc1)C(=O)O)C(=O)N1CCC[C@H]1C(=O)O` (stereo partly specified), for which the Potency result in assay [1] and in assay [2] was “inactive” in each case.
As to `CC(CN(C)C)CN1c2ccccc2CCc2ccccc21` (stereo unspecified), the Potency entry in assay [1] and in assay [2] was “inactive” each time.
For `OCc1cc(C(O)CNCCCCCCOCCCCc2ccccc2)ccc1O` (stereo unspecified), the Potency in assay [1] was 26.7 µM (active).
On to `CC[C@H]1CN2CCc3cc(OC)c(OC)cc3[C@@H]2C[C@@H]1C[C@H]1NCCc2cc(OC)c(OC)cc21`, for which the Potency entry in assay [1] and in assay [2] was “inactive” in each case.
Turning to `Nc1cc(=O)[nH]c(N)n1`, the Potency result in assay [1] and in assay [2] was “inactive” in each case.
For the molecule `C[C@H]1O[C@@H](n2cc(F)c(=O)[nH]c2=O)[C@H](O)[C@@H]1O`, the Potency result in assay [1] and in assay [2] was “inactive” throughout.
Consider `CN1CCN(C2Cc3ccccc3Sc3ccc(Cl)cc32)CC1` (stereo unspecified), for which the Potency entry in assay [1] and in assay [2] was “inactive” throughout.
For `CCCCN(CCCC)CC(O)c1cc(Cl)cc2c1-c1ccc(Cl)cc1/C2=C/c1ccc(Cl)cc1` (stereo unspecified), the Potency result in assay [1] and in assay [2] was “inactive” throughout.
For `N=c1c[n+](N2CCOCC2)[n-]o1`, the Potency entry in assay [1] is “inactive”.
Consider `CC1=C(/C=C/C(C)=C/C=C/C(C)=C/C(=O)O)C(C)(C)CCC1`, for which the Potency result in assay [1] and in assay [2] was “inactive” each time.
Consider `N[C@H](C(=O)O)c1ccc(O)cc1`, for which the Potency entry in assay [1] and in assay [2] was “inactive” throughout.
As for `C#CCN(C)Cc1ccccc1`, the Potency result in assay [1] and in assay [2] was “inactive” in each case.
As for `CN(C)CC[C@@H](c1ccc(Cl)cc1)c1ccccn1`, the Potency result in assay [1] and in assay [2] was “inactive” each time.
Consider `O=C1NC(=O)[C@@]2(CCOc3ccc(F)cc32)N1`, for which the Potency entry in assay [1] and in assay [2] was “inactive” each time.
In the case of `CC(=O)c1ccc2c(c1)N(CCCN(C)C)c1ccccc1S2`, the Potency entry in assay [1] and in assay [2] was “inactive” throughout.
With `CN(C)CCOC(C)(c1ccccc1)c1ccccn1` (stereo unspecified), the Potency result in assay [1] and in assay [2] was “inactive” in each case.
In the case of `Cc1c(O)cccc1C(=O)N[C@@H](CSc1ccccc1)[C@H](O)CN1C[C@H]2CCCC[C@H]2C[C@H]1C(=O)NC(C)(C)C`, the Potency result in assay [1] and in assay [2] was “inactive” each time.
Turning to `NC(N)=NCCC[C@H](N)C(=O)O`, the Potency result in assay [1] and in assay [2] was “inactive” in each case.
Take `CSc1ccc2c(c1)N(CCC1CCCCN1C)c1ccccc1S2` (stereo unspecified): the Potency entry in assay [1] and in assay [2] was “inactive” each time.
`CC(C)NC[C@H](O)c1ccc(O)c(O)c1`: the Potency result in assay [1] and in assay [2] was “inactive” each time.
Turning to `CC(C)C(=O)c1c(C(C)C)nn2ccccc12`, the Potency result in assay [1] and in assay [2] was “inactive” throughout.
As to `O=C1N=C(O)CN1/N=C/c1ccc(-c2ccc([N+](=O)[O-])cc2)o1`, in assay [1], the Potency entry is “inactive”.
Regarding `NC(=O)c1ncn([C@@H]2O[C@H](CO)[C@@H](O)[C@H]2O)n1`, the Potency result in assay [1] and in assay [2] was “inactive” in each case.
`CC(C)(C)c1onc(OCP(=O)(O)O)c1CC(N)C(=O)O` (stereo unspecified): the Potency result in assay [1] is “inactive”.
For `CC1=C(CC(=O)O)c2cc(F)ccc2/C1=C\c1ccc(S(C)=O)cc1` (stereo unspecified), the Potency entry in assay [1] and in assay [2] was “inactive” throughout.
For the molecule `CC1=C(CC(=O)O)c2cc(F)ccc2/C1=C\c1ccc(S(C)(=O)=O)cc1`, the Potency entry in assay [1] and in assay [2] was “inactive” each time.
For the molecule `COCCOC(=O)C1=C(C)NC(C)=C(C(=O)OC/C=C/c2ccccc2)C1c1cccc([N+](=O)[O-])c1` (stereo unspecified), the Potency entry in assay [1] and in assay [2] was “inactive” each time.
Regarding `CNCCCC1c2ccccc2C=Cc2ccccc21`, the Potency in assay [1] was 26.7 µM (active).
With `CNC(=O)Oc1ccc2c(c1)[C@]1(C)CCN(C)[C@@H]1N2C`, the Potency result in assay [1], in assay [2], in assay [5] and in assay [6] was “inactive” in each case.
For `CC1=C(C/C=C(\C)CCC[C@H](C)CCC[C@H](C)CCCC(C)C)C(=O)c2ccccc2C1=O`, the Potency result in assay [2] is “inactive”.
Same read-out and setting: the entry for `CN1[C@@H]2CC[C@H]1CC(OC(=O)C(O)c1ccccc1)C2` (stereo partly specified) is “inactive”.
As to `C[C@](N)(Cc1ccc(O)cc1)C(=O)O`, the Potency result in assay [1] is “inactive”. Besides, the activity change, negative = inhibition in assay [2] is -1.38% [at 4.99 µM].
`Cc1cc(N)c2ccccc2[n+]1CCCCCCCCCC[n+]1c(C)cc(N)c2ccccc21`: the Potency in assay [1] was 23.8 µM (active). Moreover, the Potency result in assay [5] and in assay [6] was “inactive” each time.
`CC(C)c1c(C(=O)Nc2ccccc2)c(-c2ccccc2)c(-c2ccc(F)cc2)n1CC[C@@H](O)C[C@@H](O)CC(=O)O`: the Potency entry in assay [1], in assay [2] and in assay [6] was “inactive” throughout.
As to `CC(C)(C)NCC(O)COc1ccc(NC(=O)NC2CCCCC2)cc1` (stereo unspecified), in assay [2], the Potency entry was “inactive”.
Still for that read-out and setting: the entry for `CC1(C)CO[C@@H](CC(=O)O)CN1` is “inactive”; for `Cc1ccc(C(C)C)cc2c(C)ccc1-2` it is “inactive”.
As to `NCCNCCNCCNCCN`, the activity change, negative = inhibition in assay [2] was -0.671% [at 6.83 µM].
`CNCC(O)c1ccc(O)c(O)c1` (stereo unspecified): the Potency entry in assay [1] and in assay [2] was “inactive” throughout.
Consider `Cc1cccc(C)c1NC(=O)CN(CC(=O)O)CC(=O)O`, for which the Potency result in assay [2] was “inactive”.
